Rev-erbA mod: modulators of Rev-erb alpha DNA binding, primary screen, biochemical, FITC-DNA, fluorescence polarization, uHTS; activity, % at 10 µM; Nuclear receptor subfamily 1 group D member 1 (Homo sapiens), P20393; 370,000 compounds, 0.79% hits; Rev-erbα–FITC-DNA binding, 90 min;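 active = activity above about 14%, limit read from the data; passing the limit was not always enough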;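 also: 0% = DMSO wells with 35 nM protein and 100% = DMSO wells with 750 nM protein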
Target sequence (P20393 whole entry, looked up): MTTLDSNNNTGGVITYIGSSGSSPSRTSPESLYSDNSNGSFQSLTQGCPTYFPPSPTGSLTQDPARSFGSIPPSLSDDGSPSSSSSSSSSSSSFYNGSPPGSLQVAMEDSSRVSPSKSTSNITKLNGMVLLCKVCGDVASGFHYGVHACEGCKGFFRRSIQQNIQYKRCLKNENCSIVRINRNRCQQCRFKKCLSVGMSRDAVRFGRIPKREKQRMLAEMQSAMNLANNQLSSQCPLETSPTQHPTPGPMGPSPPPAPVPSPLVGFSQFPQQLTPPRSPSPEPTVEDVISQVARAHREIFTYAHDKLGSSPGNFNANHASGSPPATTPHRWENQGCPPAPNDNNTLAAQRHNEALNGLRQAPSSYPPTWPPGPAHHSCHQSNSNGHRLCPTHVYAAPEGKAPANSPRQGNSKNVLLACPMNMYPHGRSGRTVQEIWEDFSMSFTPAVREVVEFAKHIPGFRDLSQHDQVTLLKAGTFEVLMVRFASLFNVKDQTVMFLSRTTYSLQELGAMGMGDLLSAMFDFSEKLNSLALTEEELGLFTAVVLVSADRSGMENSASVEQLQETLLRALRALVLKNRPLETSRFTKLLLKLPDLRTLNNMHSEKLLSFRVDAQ
Exocytosis inh: LAMP-1 surface exposure blockers, TALL-104 cells – cell-based, flow cytometry, MLPCN library, primary screen. TALL-104 LAMP-1 surface exposure; cells stimulated with thapsigargin and PMA. inhibition, % at 10 µM. 360,000 compounds, 0.66% hits. AID 651702, 2012;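 active = inhibition above about 55%, limit read from the data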
ABCB6 inh MLPCN: ABCB6 transporter inhibitors, primary screen, K562-ABCB6 cells, flow cytometry, MLPCN library | K562-ABCB6 porphyrin accumulation, 1 h; stronger effect = lower value | ATP-binding cassette sub-family B member 6 (Homo sapiens), Q9NP58 | 360,000 compounds, 0.19% hits | fluorescence ratio to DMSO, % at 10 µM;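 active = fluorescence ratio to DMSO below 75%, the collection mean minus 3 SD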;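 also: signal is porphyrin accumulated inside mitochondria; 100% equals median channel fluorescence of DMSO control wells; lower ratio means ABCB6 inhibition with less porphyrin fluorescence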
PG9 Ab binder: binders of HIV-1 gp120 antibody PG9, primary screen, biochemical, TR-FRET; inhibition, % at 6.7 µM; 360,000 compounds, 0.43% hits; AID 624416, 2012; TR-FRET gp120-PG9 antibody binding; in the data active = inhibition above about 8.5%
VLA-4 inh: inhibition in human VLA-4 binding assay, primary screen, VLA-4 allosteric modulator project, MLPCN library, flow cytometry, VLA-4 expressing cells; Integrin alpha-4 (Homo sapiens), P13612; ligand binding flow cytometry; inhibition, % (about 7 µM as worked out from the volumes in the protocol); 330,000 compounds, 0.2% hits; in the data active = inhibition above about 50%
* marks the source's active call; other numbers are inactive results; x = no result shown. Hits are enriched below; roughly 2% of the tested compounds scored in any of these assays.

SMILES	Rev-erbA mod	Exocytosis inh	ABCB6 inh MLPCN	PG9 Ab binder	VLA-4 inh
Cc1cc(Cl)c(S(=O)(=O)Nc2ccc3c(c2)OCCO3)cc1OCC(=O)NC1CCCCC1	-1	0	73*	0	6
C=CCn1c(SCC(=O)c2ccc(-c3ccccc3)cc2)nnc1-c1ccc(OC)cc1	-4	x	x	x	x
O=[N+]([O-])c1ccc(Sc2cccc[n+]2[O-])c2nonc12	3	96*	120	-2	x
COc1cc(C(Nc2ccccn2)c2ccc3ccc(C)nc3c2O)cc(OC)c1O (stereo not drawn)	x	105*	92	x	45
CC(C)(C)OC(=O)NCCCCCNC(=O)c1[nH]cnc1C(=O)N[C@@H](CCCCNC(=O)OC(C)(C)C)C(=O)OC(C)(C)C	x	-2	67*	x	9
Cc1ccccc1CN1CCCCC(NC(=O)c2cccc(C(F)(F)F)c2)C1=O (stereo not drawn)	-2	x	x	x	x
Cc1noc(C)c1S(=O)(=O)N(CC(=O)NC1CCCC1)c1ccc(C(C)C)cc1	-1	-1	96	0	-1
COCCn1c(C)cc(C(=O)COC(=O)C23CC4CC(CC(O)(C4)C2)C3)c1C	0	20	2.0*	1	11
C[C@@H]1CC[C@H]2[C@@H](C)C(O)O[C@@H]3OC4(C)CC[C@@H]1[C@]32OO4 (stereo partly drawn)	-3	x	x	x	x
Oc1c(C=C2N=c3ccccc3=N2)sc(=S)n1-c1ccc2ccccc2c1	1	59*	108	0	-2
COc1ccc2oc(=O)c(-c3nc(C)cs3)cc2c1	2	-2	101	13*	-3
COc1ccc(N=C2S/C(=C\c3ccc(Cl)c([N+](=O)[O-])c3)C(=O)N2CCN(C)C)cc1	2	73*	93	0	30
Cc1ccc(/C=N/NC(=O)c2c(C)nc3ccc(Cl)cn23)cc1	-7	x	x	0	x
Cc1cccc(N/N=C/c2ccc(C)s2)c1	5	61*	98	1	4
COc1ccc2c(c1)CNC2CS(=O)(=O)NCc1ccccc1 (stereo not drawn)	-7	x	x	x	x
COC(=O)[C@]12C[C@H](CC(=O)NCc3cccc(C(F)(F)F)c3)C(=O)N(CCC3=CCCCC3)C1=C[C@H](C(C)C)O[C@@H]2C1CC1	-3	x	x	x	x
S=C(NCc1ccccc1)C(=S)NCc1ccccc1	2	97*	96	0	x
C=CCN1C(=O)/C(=c2\sc3nc(=O)c(Cc4ccc(OC)c(OC)c4)nn3c2=O)c2ccccc21	-3	-2	11*	-1	-5
Cc1cc(C#N)cc(C)c1Oc1nc(Nc2ccc(C#N)cc2)nc(N)c1Br	2	x	x	x	x
COc1ccc(OC)c(NC(=O)O[C@@H]2CC[C@@]34CCCN3C(=O)CCC[C@H]4C2)c1	-2	x	x	x	x
CCS(=O)(=O)c1ncc(Cl)c(C(=O)Nc2ccc(S(=O)(=O)N3CCC(C)CC3)cc2)n1	-2	22	44*	3	33
Cc1ccc(NC(=O)Cn2c(O)c(N=NS(=O)(=O)c3ccc(C)cc3)c3ccccc32)cc1	-3	56*	107	-4	-6
CC(=O)N1CCN(c2ccc(N3CCN(C(C)=O)[C@H](C)C3)c(C)c2)[C@@H](C)C1	-5	x	x	-2	x
Cc1c(-c2ccccc2)oc2c(C(=O)N3CCN(c4ccc([N+](=O)[O-])cc4)CC3)cccc2c1=O	2	90*	105	-2	4
O=C(O)CCCN1C(=O)/C(=C/c2ccc(-c3nc4ccccc4s3)o2)SC1=S	-7	66*	63*	-1	3
SMILES	Rev-erbA mod	Exocytosis inh	ABCB6 inh MLPCN	PG9 Ab binder	VLA-4 inh
C=CCn1c(SCC(=O)Nc2nccs2)nnc1-c1cc2cccc(OC)c2o1	5	2	72*	-2	8
Cc1ccc(C(=O)/C=C/c2ccc(-c3ccc(C)cc3)o2)cc1	-3	72*	107	-1	-22
CCC[C@H]1OC(=O)[C@@H]2CCCN2C(=O)[C@H]([C@H](C)Cc2ccccc2)NC(=O)[C@@H]2CCCN2C(=O)[C@@H]2CCCN2C(=O)[C@H](C(C)C)OC(=O)[C@@H]2CCCN2C(=O)[C@H](C(C)C)NC(=O)C1(C)C	1	x	x	x	x
CC(=O)OCCCNc1cc(Sc2nc3ccccc3s2)c2nonc2c1[N+](=O)[O-]	x	69*	101	x	16
COc1cccc(CNC(=O)[C@H]2CCCN2C(=O)[C@H]2CCCN2C(=O)N2CCOCC2)c1	-1	x	x	0	x
COC1=C(C)C(=O)C2=C(C1=O)C1C3CC4=C(C(=O)C(OC)=C(C)C4=O)C(CNC(=O)C(C)=O)N3C(C#N)C(C2)N1C (stereo not drawn)	3	74*	94	-10	x
N=c1c(C(=O)NCc2ccco2)cc2c(=O)n3ccccc3nc2n1Cc1ccc(Cl)cc1	-22	64*	94	0	11
CCn1nc(C)c(Br)c1C(=O)Sc1ccccc1Cl	0	69*	96	-1	-3
COc1ccc(CNC(=O)CSc2nc3c([nH]2)c(=O)n(C)c(=O)n3C)cc1	3	x	x	x	x
O=C(NCc1ccc2c(c1)OCO2)c1nn(-c2ccccc2)c(=O)c2ccccc12	2	-2	65*	3	1
CC(C)Oc1cccc(-c2n[nH]c(=S)n2N=Cc2ccc(OCc3ccccc3)cc2)c1	1	x	x	x	x
COc1cccc(-c2noc(-c3cccnc3)n2)c1	1	-2	89	-3	-11
COC(=O)c1ccc(CN2CC3CC(c4ccccc4)N4CCCC34C2=O)cc1 (stereo not drawn)	2	x	x	x	x
COC(=O)C1CN(CCO)CCS(=O)(=O)N1Cc1cn(Cc2ccc(C)cc2)nn1 (stereo not drawn)	1	x	x	x	x
Cn1cccc1/C=C1\SC(=Nc2ccccc2)NC1=O	9	56*	102	-4	4
CC1=C(c2ccccc2)CCC1=O	-1	80*	100	1	20
Cc1ccc(SCc2c(C(=O)N/N=C/c3ccc4c(c3)OCO4)nnn2-c2nonc2N)cc1	1	79*	97	0	-7
C#CCOCCOCCOCCNc1nc(N2CCN(C(=O)C([C@@H](C)CC)n3cc(C(N)CC(C)C)nn3)CC2)nc(N2CCN(C(=O)[C@H](CCC(=O)O)n3cc(C(N)Cc4ccc(O)cc4)nn3)CC2)n1 (stereo partly drawn)	x	-8	99	x	-2
COc1ccc(OCC(=O)NNC(=S)NC(=O)C2CC2)cc1	-5	1	100	-2	6

Bioassay records from PubChem.
